Test results as given in article PMC5540273 (PLoS ONE, 2017).

The molecules below were run on PRKD3. Settings: concentration: 1 μM,replicates: in singlicate; n = 1.
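Also: KINOMEscan kinase panel screen.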

| SMILES | %Inh |
| --- | --- |
| CC(C)c1nc(-c2cccc(NS(=O)(=O)c3ccccc3)c2)c(-c2ccnc(Nc3ccc4c(c3)CN(C)CC4)n2)s1 [GSK1649598] | 100% |
| C[C@@H](Oc1cc(-n2cnc3cc(-c4cnn(C)c4)ccc32)sc1C(N)=O)c1ccccc1Cl [GSK580432] | 0% |
| CCn1c(-c2nonc2N)nc2cncc(CNC3CCNCC3)c21.Cl [SB-747651] | 50% |
| CN1CCN(CCCNc2nccc(-c3c(-c4ccc(F)cc4)nn4cc(C(N)=O)ccc34)n2)CC1 [GW622475] | 89% |
| Cc1ccc(C(=O)Nc2ccc(Oc3ccc4nc(NC(=O)C5CC5)cn4c3)c(F)c2)c(=O)n1-c1ccccc1 | 0% |
| CC(=O)Nc1ccc(-c2cc3ncnc(SCC(=O)O)c3s2)cc1 | 7% |
| Cn1ccc2ncnc(Oc3ccc(NC(=O)Nc4ccnc(C(F)(F)F)c4)c(Cl)c3)c21 | 0% |
| NC(=O)c1ccc(-c2cc3ncnc(SCC(=O)O)c3s2)cc1 | 0% |
| CN(c1ccc2c(c1)nc(NCc1ccc(F)cc1)n2C)c1ccnc(Nc2ccc(CS(C)(=O)=O)cc2)n1.Cl [GW813244] | 7% |
| FC(F)(F)c1cc(Br)cc(Nc2nccc(-c3cnn4ncccc34)n2)c1 [GW810578] | 0% |
| Cn1ccc2ncnc(Oc3ccc(NC(=O)Nc4cccc(C(F)(F)F)c4)c(F)c3)c21 | 0% |
| CCCC(=O)Nc1n[nH]c2ncccc12 [SB-601436] | 0% |
| CN(c1ccccc1CNc1nc(Nc2ccc3c(c2)CC(=O)N3)ncc1C(F)(F)F)S(C)(=O)=O | 70% |
| COC(=O)c1cccc(NC(=O)NC2CCN(c3ccnc(Nc4cc(OC)c(OC)c(OC)c4)n3)C2)c1 (centres unmarked) [GSK1379767] | 0% |
| Cc1n[nH]c2cc(Nc3ccnc(Nc4cccc(CN5CCOCC5)c4)n3)ccc12 [GW682569] | 18% |
| O=C(Nc1cccc(C(F)(F)F)c1)c1cccc(Oc2ccc3nccn3n2)c1 | 0% |
| C[C@@H]1CNc2c(sc3ccc4nc(-c5ccc(O)cc5)ccc4c23)C(=O)N1 | 43% |
| O=C(Nc1n[nH]c2cc(-c3ccco3)ccc12)C1CC1 [SB-737447] | 0% |
| Cn1cc(-c2cccc3c(N)c(C(N)=O)nnc23)cn1 | 21% |

| SMILES | %Inh |
| --- | --- |
| OCCn1cc(-c2cnc3nnn(Cc4ccc5ncccc5c4)c3n2)cn1 | 0% |
| Cl.c1ccc(Oc2ccc(Nc3ccnc4cc(-c5ccc(CN6CCNCC6)o5)ccc34)cc2)nc1 [GW567142] | 19% |
| CS(=O)c1ccc(-c2coc3ccc(-c4n[nH]c(=O)o4)cc23)cc1 (centres unmarked) | 0% |
| CS(=O)(=O)Nc1ccc(-c2ccnc3[nH]ccc23)cc1 [GSK993273] | 0% |
| COC(=O)Nc1nc2cc(Oc3ccc(NC(=O)Nc4cc(C(F)(F)F)ccc4Cl)cc3)ccc2[nH]1.Cl [GW697465] | 9% |
| O=C(Nc1ccc(Oc2ccc3nc(NC(=O)C4CC4)cn3n2)c(F)c1)c1cccn(-c2ccccc2)c1=O | 0% |
| CCNCC(Cc1ccccc1)NC(=O)c1cc(Br)c(-c2ccnc3[nH]ccc23)s1.Cl.Cl (centres unmarked) [GSK1383280] | 73% |
| Cc1ccn2nc(-c3ccc(F)cc3)c(-c3ccncc3)c2c1.Cl [GW457859] | 30% |
| C[C@@H]1CNc2c(sc3ccc4nc(-c5ccncc5)ccc4c23)C(=O)N1 | 34% |
| Nc1nccc(-c2ccc3c(N)n[nH]c3c2)n1 [GSK1034945] | 4% |
| COC(=O)c1cccc(NC(=O)NC2CCN(c3ccnc(NCc4ccc(F)cc4)n3)CC2)c1 [GSK1379860] | 25% |
| CC(=O)Nc1nc2cnc(Nc3cc(NC(=O)c4cccc(CC(C)(C)C#N)c4)ccc3C)nc2s1 | 0% |
| O=C1NCCc2[nH]c(-c3ccncc3)cc21 | 43% |
| COc1cccc(CNC(=O)NC2CCN(c3ccnc(Nc4cc(OC)c(OC)c(OC)c4)n3)C2)c1 (centres unmarked) [GSK1379765] | 0% |
| NC(=O)Nc1sc(-c2ccc(F)cc2)cc1C(N)=O [GW789449] | 0% |
| CS(=O)(=O)c1cccc(CNc2nc(Nc3ccc4c(c3)[C@@H]3C[C@@H]4CNC3=O)ncc2C(F)(F)F)c1 | 22% |
| O=c1[nH]cc(-c2ccc(O)cc2)c2sc(-c3ccncc3)cc12 [GSK1033723] | 1% |
| CC(C(=O)NC1CCN(c2ccnc(Nc3ccc(F)cc3)n2)C1)c1ccc(Cl)cc1 (centres unmarked) [GSK1379713] | 2% |

The molecules below were run on PRKG1. Settings: concentration: 1 μM,replicates: in singlicate; n = 1.

| SMILES | %Inh |
| --- | --- |
| CC(C)c1nc(-c2cccc(NS(=O)(=O)c3ccccc3)c2)c(-c2ccnc(Nc3ccc4c(c3)CN(C)CC4)n2)s1 [GSK1649598] | 0% |
| C[C@@H](Oc1cc(-n2cnc3cc(-c4cnn(C)c4)ccc32)sc1C(N)=O)c1ccccc1Cl [GSK580432] | 17% |
| CCn1c(-c2nonc2N)nc2cncc(CNC3CCNCC3)c21.Cl [SB-747651] | 74% |
| CN1CCN(CCCNc2nccc(-c3c(-c4ccc(F)cc4)nn4cc(C(N)=O)ccc34)n2)CC1 [GW622475] | 6% |
| Cc1ccc(C(=O)Nc2ccc(Oc3ccc4nc(NC(=O)C5CC5)cn4c3)c(F)c2)c(=O)n1-c1ccccc1 | 5% |
| CC(=O)Nc1ccc(-c2cc3ncnc(SCC(=O)O)c3s2)cc1 | 1% |
| Cn1ccc2ncnc(Oc3ccc(NC(=O)Nc4ccnc(C(F)(F)F)c4)c(Cl)c3)c21 | 0% |
| NC(=O)c1ccc(-c2cc3ncnc(SCC(=O)O)c3s2)cc1 | 0% |
| CN(c1ccc2c(c1)nc(NCc1ccc(F)cc1)n2C)c1ccnc(Nc2ccc(CS(C)(=O)=O)cc2)n1.Cl [GW813244] | 9% |
| FC(F)(F)c1cc(Br)cc(Nc2nccc(-c3cnn4ncccc34)n2)c1 [GW810578] | 25% |
| Cn1ccc2ncnc(Oc3ccc(NC(=O)Nc4cccc(C(F)(F)F)c4)c(F)c3)c21 | 18% |
| CCCC(=O)Nc1n[nH]c2ncccc12 [SB-601436] | 5% |
| CN(c1ccccc1CNc1nc(Nc2ccc3c(c2)CC(=O)N3)ncc1C(F)(F)F)S(C)(=O)=O | 0% |
| COC(=O)c1cccc(NC(=O)NC2CCN(c3ccnc(Nc4cc(OC)c(OC)c(OC)c4)n3)C2)c1 (centres unmarked) [GSK1379767] | 0% |
| Cc1n[nH]c2cc(Nc3ccnc(Nc4cccc(CN5CCOCC5)c4)n3)ccc12 [GW682569] | 0% |
| O=C(Nc1cccc(C(F)(F)F)c1)c1cccc(Oc2ccc3nccn3n2)c1 | 19% |
| C[C@@H]1CNc2c(sc3ccc4nc(-c5ccc(O)cc5)ccc4c23)C(=O)N1 | 12% |
| O=C(Nc1n[nH]c2cc(-c3ccco3)ccc12)C1CC1 [SB-737447] | 0% |
| Cn1cc(-c2cccc3c(N)c(C(N)=O)nnc23)cn1 | 39% |

| SMILES | %Inh |
| --- | --- |
| OCCn1cc(-c2cnc3nnn(Cc4ccc5ncccc5c4)c3n2)cn1 | 0% |
| Cl.c1ccc(Oc2ccc(Nc3ccnc4cc(-c5ccc(CN6CCNCC6)o5)ccc34)cc2)nc1 [GW567142] | 0% |
| CS(=O)c1ccc(-c2coc3ccc(-c4n[nH]c(=O)o4)cc23)cc1 (centres unmarked) | 4% |
| CS(=O)(=O)Nc1ccc(-c2ccnc3[nH]ccc23)cc1 [GSK993273] | 77% |
| COC(=O)Nc1nc2cc(Oc3ccc(NC(=O)Nc4cc(C(F)(F)F)ccc4Cl)cc3)ccc2[nH]1.Cl [GW697465] | 2% |
| O=C(Nc1ccc(Oc2ccc3nc(NC(=O)C4CC4)cn3n2)c(F)c1)c1cccn(-c2ccccc2)c1=O | 30% |
| CCNCC(Cc1ccccc1)NC(=O)c1cc(Br)c(-c2ccnc3[nH]ccc23)s1.Cl.Cl (centres unmarked) [GSK1383280] | 99% |
| Cc1ccn2nc(-c3ccc(F)cc3)c(-c3ccncc3)c2c1.Cl [GW457859] | 0% |
| C[C@@H]1CNc2c(sc3ccc4nc(-c5ccncc5)ccc4c23)C(=O)N1 | 35% |
| Nc1nccc(-c2ccc3c(N)n[nH]c3c2)n1 [GSK1034945] | 0% |
| COC(=O)c1cccc(NC(=O)NC2CCN(c3ccnc(NCc4ccc(F)cc4)n3)CC2)c1 [GSK1379860] | 0% |
| CC(=O)Nc1nc2cnc(Nc3cc(NC(=O)c4cccc(CC(C)(C)C#N)c4)ccc3C)nc2s1 | 0% |
| O=C1NCCc2[nH]c(-c3ccncc3)cc21 | 83% |
| COc1cccc(CNC(=O)NC2CCN(c3ccnc(Nc4cc(OC)c(OC)c(OC)c4)n3)C2)c1 (centres unmarked) [GSK1379765] | 3% |
| NC(=O)Nc1sc(-c2ccc(F)cc2)cc1C(N)=O [GW789449] | 6% |
| CS(=O)(=O)c1cccc(CNc2nc(Nc3ccc4c(c3)[C@@H]3C[C@@H]4CNC3=O)ncc2C(F)(F)F)c1 | 0% |
| O=c1[nH]cc(-c2ccc(O)cc2)c2sc(-c3ccncc3)cc12 [GSK1033723] | 16% |
| CC(C(=O)NC1CCN(c2ccnc(Nc3ccc(F)cc3)n2)C1)c1ccc(Cl)cc1 (centres unmarked) [GSK1379713] | 9% |
